Measurements as given in PubChem BioAssay (EPA / NIEHS).
Records with an inconclusive call do not appear. The source made the active and inactive calls. The calls were made as follows: active = hit-call score of the fitted dose curve at least 0.9, where 1 is the maximum; inconclusive = response in the unintended direction; inactive = score below 0.9.

target: human AKT serine/threonine Kinase 2 (AKT2), AKT2 (gene 208) (UniProt P31751); test: NVS_ENZ_hAKT2: NovaScreen (NVS) Enzymatic Assay for human AKT serine/threonine Kinase 2 (AKT2) (AID 2283141)
Procedure: NVS_ENZ_hAKT2 is a biochemical, single-readout assay that uses extracted gene-proteins in a cell-free assay. Measurements were taken 1 hour after chemical dosing in a 384-well plate.NVS_ENZ_hAKT2 is one of one assay component(s) measured or calculated from the NVS_ENZ_hAKT2 assay. It is designed to make measurements of enzyme activity, a form of enzyme reporter, as detected with fluorescence intensity signals by Fluorescence and electrophoretic mobility shift technology.Data from the assay component NVS_ENZ_hAKT2 was analyzed into 1 assay endpoint. This assay endpoint, NVS_ENZ_hAKT2, was analyzed in the positive analysis fitting direction relative to DMSO as the negative control and baseline of activity. Using a type of enzyme reporter, loss-of-signal activity can be used to understand changes in the enzymatic activity as they relate to the gene AKT2. Furthermore, this assay endpoint can be referred to as a primary readout, because this assay has produced multiple assay endpoints where this one serves a enzymatic activity function. To generalize the intended target to other relatable targets, this assay endpoint is annotated to the kinase intended target family, where the subfamily is serine/threonine kinase.
Binding assays used specific radioligands (tritiated, iodinated) with non-radioactive competitive displacement ligands in agonist or antagonist protocols (as indicated) and various reference compounds and inhibitors to titrate specific binding to receptors and transporters. Most enzyme assays (CYPs, kinases, phosphatases, proteases, HDACs) used recombinant protein and specific substrates (fluorescence mostly, some colorimetric and radioactive) and inhibitors, followed by a biochemical separation of substrate and product. All assays for the biochemical HTS were initially run in duplicate at a single concentration (10 uM for CYP450 assays and 25 uM for all others). Assay-chemical combinations meeting a pre-defined threshold (e.g., 30% inhibition and other criteria defined below) were then run in singleton concentration-response format with maximum concentration of 20 uM for CYPs and 50 uM for all others. Each assay was run with positive and negative controls, and concurrent controls on every plate. The follow-up (secondary) screen tested active chemical-pairs in concentration series, as well as a few additional assays not tested in the primary screen, some selected negative inactives, and several cases re-run in the concentration series for confirmatory purposes.

human AKT serine/threonine Kinase 2 (AKT2), AKT2 (gene 208), sequence (P31751 whole entry, looked up): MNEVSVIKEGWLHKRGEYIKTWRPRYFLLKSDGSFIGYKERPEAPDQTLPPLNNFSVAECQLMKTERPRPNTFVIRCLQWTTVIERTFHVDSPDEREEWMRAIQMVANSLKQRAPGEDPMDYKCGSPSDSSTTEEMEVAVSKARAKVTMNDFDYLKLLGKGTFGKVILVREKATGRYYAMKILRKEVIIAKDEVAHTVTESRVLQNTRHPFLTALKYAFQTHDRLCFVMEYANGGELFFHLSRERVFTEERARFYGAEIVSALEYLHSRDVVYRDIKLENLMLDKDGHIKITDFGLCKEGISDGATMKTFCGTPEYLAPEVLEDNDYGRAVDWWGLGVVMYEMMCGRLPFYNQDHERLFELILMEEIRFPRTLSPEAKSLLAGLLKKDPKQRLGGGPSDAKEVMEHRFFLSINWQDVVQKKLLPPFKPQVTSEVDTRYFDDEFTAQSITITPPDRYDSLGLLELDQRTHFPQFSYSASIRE

Row | SMILES | outcome
1 | c1ccc(NNc2ccccc2)cc1 | inactive
2 | O=C1CCCO1 | inactive
3 | C[N+](C)(C)CC1CO1 (stereo unspecified) | inactive
4 | CCCCCCCCn1sccc1=O | inactive
5 | O=C(O)C1C2CCC(O2)C1C(=O)O (stereo unspecified) | inactive
6 | CCC[CH2][Sn]([Cl])([CH2]CCC)[CH2]CCC | inactive
7 | O=P(OCCCl)(OCCCl)OCCCl | inactive
8 | Cc1ccc(N)c(N)c1 | inactive
9 | CCNS(=O)(=O)C(F)(F)C(F)(F)C(F)(F)C(F)(F)C(F)(F)C(F)(F)C(F)(F)C(F)(F)F | inactive
10 | Cc1ccc(N=C=O)cc1N=C=O | inactive
11 | CN(C)C(=O)Nc1ccc(Cl)cc1 | inactive
